Screening results as filed in PubChem BioAssay.
CYP2C19 activ – activators of human cytochrome P450 2C19. P33261. recombinant CYP2C19, luciferin-H EGE luminescence; stronger effect = higher value; 0 = fully inhibited enzyme, 1 = untreated enzyme. activation factor at 5 µM. 96,000 tested, under 10 active;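 active means activation factor of at least 2 at 5 µM in the primary screen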
CYP2C9 inh – human CYP2C9 inhibition. CYP2C9 Supersomes, luciferin-H conversion, luminescence. inhibition, % at 5 µM. hit rate 20% among 96,000. AID 777;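 active means blocking of liver enzyme CYP2C9 beyond about 50% at 5 µM, limit read from the data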
Target sequence (P11712 whole entry, looked up): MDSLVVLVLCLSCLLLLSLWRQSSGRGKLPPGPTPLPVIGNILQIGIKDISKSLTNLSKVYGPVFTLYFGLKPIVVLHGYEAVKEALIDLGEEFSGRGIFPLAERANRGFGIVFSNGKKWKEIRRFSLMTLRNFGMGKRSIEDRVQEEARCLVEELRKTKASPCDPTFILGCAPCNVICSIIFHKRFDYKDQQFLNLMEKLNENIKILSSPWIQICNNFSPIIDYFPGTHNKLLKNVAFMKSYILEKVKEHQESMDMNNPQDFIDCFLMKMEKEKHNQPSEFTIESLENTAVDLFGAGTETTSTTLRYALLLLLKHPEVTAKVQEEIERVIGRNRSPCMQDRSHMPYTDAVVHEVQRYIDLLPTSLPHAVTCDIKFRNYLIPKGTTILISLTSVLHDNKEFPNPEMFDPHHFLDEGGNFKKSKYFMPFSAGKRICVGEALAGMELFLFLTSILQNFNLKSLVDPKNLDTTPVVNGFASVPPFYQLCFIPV
CYP2C9 activ – CYP2C9 (human) activation; hit rate 1.4% among 96,000; activation factor at 5 µM; recombinant CYP2C9, luciferin-H conversion, luminescence; stronger effect = higher value; factor 1 = untreated enzyme, 0 = blocked; AID 1024; P11712;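 active means activation factor of 2 or more for CYP2C9 at a 5 µM dose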
EphB4 ephrin blk – blocks human EphB4 binding to ephrin-B2; EphB4 LBD / TNYL-RAW-Alexa532 peptide, fluorescence polarization; AID 720; inhibition, % at 7 µM; hit rate 0.15% among 97,000;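 active means inhibition above the screen-wide mean inhibition plus 3 SD, cut at about 15% in these data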
CYP2C19 inhib – inhibitors of human CYP2C19; P33261; CYP2C19 Supersomes, luciferin-H EGE luminescence, 30 min; inhibition, % at 5 µM; hit rate 21% among 96,000; AID 778;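 active means CYP2C19 inhibition above a set limit at 5 µM in the primary screen, cut at about 50% in these data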
Each line names hits and unclear results; the compound was inactive in the other large screens. An excerpt weighted towards active compounds, which were near 27% of everything screened.

COc1ccc(-c2csc(N(CC3CCCO3)C(=O)c3cccs3)n2)cc1 (stereo unspecified)	CYP2C9 inh 92, CYP2C19 inhib 88
CC(C)CCN(C)c1ccc(/C=N/n2cnnc2)cc1	CYP2C9 inh 95, CYP2C19 inhib 99
COc1ccc(NCc2cc3cc(OC)ccc3[nH]c2=O)cc1	CYP2C19 inhib 52.1
Cc1[nH]c2ccccc2c1C(=O)CSc1nc2ccccc2c(=O)n1CCCN1CCOCC1	CYP2C9 inh 85.2, CYP2C19 inhib 73.0
Cc1ccc2nc(/C(C#N)=C/c3cn[nH]c3-c3ccc(F)cc3)[nH]c2c1	none
COc1cc(CNCc2cccs2)ccc1OCc1ccccc1	CYP2C19 inhib 67
O=C(OCCN1C(=O)c2ccccc2C1=O)c1cc(=O)[nH]c2ccccc12	none
COc1cc(C2CC(=O)c3c([nH]c(C(=O)OCCOC(C)C)c3C)C2)cc(OC)c1OC (stereo unspecified)	CYP2C9 inh 79.1
CCC(c1nnnn1Cc1ccc2c(c1)OCO2)N1CCN(c2ccccc2)CC1 (stereo unspecified)	CYP2C9 inh 81, CYP2C19 inhib 68
Cc1cc(C(=O)CSc2nnc(-c3ccco3)o2)c(C)n1CC1COc2ccccc2O1 (stereo unspecified)	CYP2C9 inh 78, CYP2C19 inhib 100 (no result: EphB4 ephrin blk)
CCNc1ccc(Br)cc(C(=O)/C=C/c2ccccc2Cl)c1=O	none (no result: CYP2C19 activ, CYP2C9 inh, CYP2C9 activ, CYP2C19 inhib)
C=CCOC(=O)C1=C(C)NC2(O)c3ccccc3C(=O)C12O (stereo unspecified)	none (no result: EphB4 ephrin blk)
CC(Cc1cccs1)NC(=O)Nc1ccc(Cl)cc1 (stereo unspecified)	CYP2C19 inhib 68
CCOC(=O)CSc1nc2ccccc2c(=O)n1C	none (no result: CYP2C19 activ, CYP2C9 inh, CYP2C9 activ, CYP2C19 inhib)
COc1ccccc1OCCNC(=O)c1ccccc1C	none
O=S(=O)(Nc1ccc2c(c1)CCC2)c1cccs1	CYP2C9 inh 83, CYP2C19 inhib 99
COc1ccc(-c2nnc(-c3cc4c(ccc5ccccc54)oc3=O)o2)cc1	CYP2C9 inh 56, CYP2C19 inhib 68
CCOc1ccc(-c2nc(-c3ccc(OC)c(OC)c3)no2)cc1OCC	none
C=CCNC(=O)c1onc(CSc2cc(C)ccc2C)c1C(=O)O	CYP2C9 inh 76.8
CCN(Cc1ccccc1)Cc1c(F)cccc1F	none
O=C(Nc1ccc(OCC(=O)N2CCN(S(=O)(=O)c3ccccc3)CC2)cc1)c1ccco1	none
COc1ccc(-n2nnnc2-c2cnc3cc4c(cc3c2C)OCO4)cc1	none
CCOC(=O)CN1C(=O)C(CC)Oc2ccccc21 (stereo unspecified)	none
CCCCOC(=O)CN1C(=O)c2ccc(C(=O)OCCCC)cc2C1=O	CYP2C9 inh 69.8, CYP2C19 inhib 87.5
COc1cc(S(=O)(=O)N2CCN(c3ccccc3F)CC2)c(OC)cc1Cl	none (no result: CYP2C19 activ, CYP2C9 inh, CYP2C9 activ, CYP2C19 inhib)
Cc1cccc(-c2nnc(-c3cccc(NC(=O)Cc4cccs4)c3)o2)c1	CYP2C9 inh 64.8, CYP2C19 inhib 71.6
CN(CC(=O)Nc1ccc(Cl)cc1)CC(=O)Nc1cc(Cl)ccc1C#N	CYP2C19 inhib 62.9 (no result: EphB4 ephrin blk)
CCOC(=O)Cn1nnnc1CN(Cc1cccs1)Cc1cc2cc(C)cc(C)c2[nH]c1=O	CYP2C19 inhib 62.8
Cc1cc(C)n(Cc2ccc(NC(=O)c3ccc(COc4ccccc4Br)cc3)cc2)n1	CYP2C9 inh 77
CC(C)CC1C(C#N)=C(N)Oc2n[nH]c(-c3ccccc3)c21 (stereo unspecified)	none (no result: CYP2C19 activ, CYP2C9 inh, CYP2C9 activ, CYP2C19 inhib)
O=C(CSc1nnc(-c2cccnc2)n1Cc1ccco1)N1c2ccccc2Sc2ccccc21	none
CCOC(=O)c1cc2c(=O)n3ccccc3nc2n(C(C)C)c1=NC(=O)c1ccncc1	CYP2C19 inhib 64.8
C=CCSc1nnc(C)n1-c1ccc(Cl)cc1	CYP2C19 inhib 51.7
O=C(c1cccc(S(=O)(=O)N2CCCCC2)c1)N1CCOCC1	none
CCOC(=O)C1=C(c2ccccc2)OC(N)=C(C#N)C1c1ccc(Cl)s1 (stereo unspecified)	none
CC1CC(C)(C)CC2(C1)NC(=S)N(c1ccccc1)N2 (stereo unspecified)	none
CCOC(=O)C1=C(CSc2nc(C)cc(C)c2C#N)OC(N)=C(C#N)C1c1ccccc1 (stereo unspecified)	CYP2C9 inh 81, CYP2C19 inhib 75
COc1cc(NC(=O)c2cccs2)c(C(=O)OCC(=O)NC(=O)NCc2ccccc2)cc1OC	none
O=C(CCN1CCN(CC(=O)Nc2ccccc2Cl)CC1)Nc1ccccc1F	CYP2C19 inhib 77.1
Cc1ccc(/C=C2\Sc3ccccc3C2=O)s1	CYP2C9 inh 75, CYP2C19 inhib 94
COCCn1c(CN2CCN(c3cccc(Cl)c3)CC2)nc2c1c(=O)n(C)c(=O)n2C	CYP2C9 inh 76.7
CCCC(C)C1C(C#N)=C(N)Oc2cc(C)oc(=O)c21 (stereo unspecified)	none (no result: CYP2C19 activ, CYP2C9 inh, CYP2C9 activ, CYP2C19 inhib)
CCC(Cc1ccccc1)NC(=O)CCn1cccc1 (stereo unspecified)	CYP2C9 inh 66, CYP2C19 inhib 66
